Most compounds without a hit are left out; they make up all but 2.5% or so of the library.
F508del corr: correctors of CFTR F508del function in bronchial epithelial cells. AID 720511. CFBE cells, YFP halide quenching; stimulated with forskolin plus potentiator P3; % fluorescence drop versus neutral controls. activity (quench increase), % at 7.58 µM. 0.36% of 350,000 active;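 active means mean added fluorescence quench of at least 8% versus neutral control, with both replicates also reaching 8%; inconclusive means only one of the mean or replicate conditions met; inactive means mean below 8% and not both replicates reaching 8%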;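 further: cells transiently co-express mutant CFTR-F508del with the halide-sensitive YFP; corrector assay measuring rescue of mutant channel to the surface after 24 h compound exposure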
FXN GAA850 act: activators of GAA850 frataxin (FXN) promoter; AID 540364; HEK293 lucGAA850 FXN promoter luciferase reporter, 24 h; percent of 10 µM SAHA response; 0.56% of 360,000 active; activation, % at 6 µM;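 active means activation above the average of all compounds screened plus 3 SD, cutoff fixed separately per campaign, cut at about 7.5% in these data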;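 further: 0% = DMSO wells and 100% = 10 µM SAHA wells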
Env fusion inh: HIV envelope-mediated fusion inhibition | inhibition, % at 12.3 µM | 1.1% of 360,000 active | HeLa-JRFL Env/CEM21 cell fusion, luciferase;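 active means mean replicate inhibition score of at least 50 and every replicate individually at or above 50; inconclusive means only one of the two criteria met; inactive means mean below 50 and not all replicates reaching 50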;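 further: 0% = plate neutral controls and 100% = maraviroc near 300 nM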
EWS-Fli inh: EWS/Fli transcriptional activity inhibition. inhibition, % at 12.6 µM. A673 NR0B1-luciferase reporter, viability-normalised. 0.67% of 350,000 active;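 active means mean inhibition of at least 50% after viability correction, with every replicate also passing that limit; inconclusive means mean reaches 50% but only one of two replicates passes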;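 further: firefly luciferase signal divided by Alamar Blue viability fluorescence both relative to DMSO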
PAX8 inh HTS: lowers PAX8-driven luciferase in RMG-I cells | inhibition, % at 12.6 µM | AID 652154 | 1.2% of 360,000 active | RMG-I TPO-luciferase reporter, SteadyGlo, 24 h;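 active means mean replicate inhibition at least 60% with every replicate also reaching 60%; inconclusive means only one of the two criteria is met; inactive means mean below 60% and not all replicates reaching 60%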;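 further: luciferase light reporting Pax8 driven TPO promoter activity; plate controls were median of neutral control wells for no effect and mitoxantrone controls for full effect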
* marks the source's active call; other numbers are inactive results; u = inconclusive; x = no result given; [ ] = remark or other dose.

SMILES | F508del corr | FXN GAA850 act | Env fusion inh | EWS-Fli inh | PAX8 inh HTS
CC(=O)c1c(C)n(C2CCCCC2)c2ccc(O)cc12 | -3.6 | -8.6 | 62.1* | 3.6 | -11.6
CCCN1[C@@H]2c3ccc(-c4ccc(OC)cc4)c(=O)n3C[C@H]1[C@H](CO)[C@H]2C(=O)OC | 2.3 | x | x | -3.9 | 8.0
Nc1ncnc2c1ccn2[C@@H]1O[C@H](CO)[C@@H](O)[C@H]1O | -13.4 | -15.9 | x | 55.6* | x
C/C=C/c1ccc([C@H]2[C@H]3CN(C(=O)Cc4ccncc4)CCCCN3[C@H]2CO)cc1 | 3.5 | x | x | -7.5 | 7.6
CCN(CC)c1ccc(/C=C/[N+](=O)[O-])cc1 | u | 0.4 | -51.8 | 6.6 | -13.9
Cc1ccc(-c2cc(-c3ccccc3)cc(-c3ccccc3)[n+]2-c2ccccc2C(=O)O)cc1 | 0.6 | -1.5 | 26.5 | 20.5 | 77.2*
c1ccc2c[n+](CCCCCCCCCC[n+]3ccc4ccccc4c3)ccc2c1 | 0.8 | x | u | 20.1 | 81.2*
C[CH2][Hg][S]c1ccccc1C(=O)O | -7.3 | -3.4 | 13.2 | 46.6 | 109.5*
OC[C@H]1[C@@H]2c3ccccc3NC[C@@H]2N1Cc1cccnc1 | 2.5 | x | x | 4.7 | -0.6
COc1cc2c(c(OC)c1O)-c1ccc(OC)c(=O)cc1C(NC(=O)C(F)(F)F)CC2 (stereo unspecified) | -5.7 | 0.3 | -110.6 | 36.8 | 79.6*
CC[n+]1c(-c2ccccc2)c2cc(N)ccc2c2ccc(N)cc21 | 10.0* | -3.4 | 8.3 | 12.7 | 110.5*
COC(=O)[C@@H]1[C@@H](CO)[C@@H]2Cn3c(ccc(-c4ccccc4OC)c3=O)[C@H]1N2Cc1ccccc1 | x | x | 16.4[16.7 µM] | 2.8 | x
O=C(Cc1cccnc1)N1CCCCN2[C@H](C1)[C@H](c1ccc(C#CC3CCCC3)cc1)[C@@H]2CO | -1.3 | x | x | 13.9 | 91.9*
Cc1[nH]c2ccc(OC(F)(F)F)cc2c1CCNCc1cccc([N+](=O)[O-])c1 | 1.2 | 5.0 | 66.8* | 13.0 | 24.9
O=C(Cc1ccncc1)N1CCCCN2[C@H](C1)[C@H](c1ccc(C#Cc3ccccc3F)cc1)[C@@H]2CO | 4.6 | x | x | 13.8 | 77.1*
COc1ccc(-n2c(O)c(C(C)=NCCCn3ccnc3)c(=O)[nH]c2=O)cc1 | x | -4.6 | 68.7* | x | x
COc1nc(C)nc(NC(=O)NS(=O)(=O)c2ccccc2Cl)n1 | 13.8* | -0.1 | 42.1 | 2.3 | -15.6
CCOC(=O)[C@]12Cc3cc(C)ccc3[C@H]1N(C1CCCCC1)C(=O)c1cc(OC)ccc12 | 2.0 | x | 23.2 | 46.4 | 103.6*
COc1ccc(CC2NCC(O)C2OC(C)=O)cc1 (stereo unspecified) | -0.5 | -15.6 | x | 58.8* | x
O=C(Cc1ccccc1)N1CCCCN2[C@H](C1)[C@H](c1ccc(C#Cc3ccccc3)cc1)[C@@H]2CO | -0.9 | x | x | x | 25.9
C=C1C(=O)O[C@@H]2C[C@@H](C)[C@@H]3C=CC(=O)[C@@]3(C)[C@@H](O)[C@H]12 | 12.9* | -14.8 | x | 58.4* | 111.5*
CCCCCCC[n+]1ccc(-c2cc[n+](CCCCCCC)cc2)cc1 | x | 2.0 | 6.4 | 2.6 | 85.6*
COc1cc2c(cc1O)C[C@H]1NCCc3cc4c(c-2c31)OCO4 | 5.5 | -1.1 | 2.2 | 19.6 | 85.6*
CC1=NCCc2c1[nH]c1cc(O)ccc21 | 31.7* | -1.9 | -6.4 | -19.3 | -17.9
CC(C)CC#Cc1ccc([C@H]2[C@H](CO)N3CCCCN(C(=O)Cc4ccccn4)C[C@@H]23)cc1 | -1.6 | x | x | -1.5 | 7.5
SMILES | F508del corr | FXN GAA850 act | Env fusion inh | EWS-Fli inh | PAX8 inh HTS
CC(=O)c1c(C)n(Cc2ccccc2)c2ccc(O)cc12 | -2.3 | 1.8 | 36.1 | 0.0 | 7.0
CCOc1cccc(CNCCc2c(C)[nH]c3ccc(OC(F)(F)F)cc23)c1O | 0.7 | 5.1 | 62.5* | 46.7 | 8.7
CCOC(=O)[C@]12Cc3cc(OC)ccc3[C@H]1N(C1CCCCC1)C(=O)c1cc(OC)ccc12 | 6.2 | x | -83.6 | 19.2 | 44.1
O=C(CNC(=O)OCc1ccccc1)Nc1ccc(Br)cc1C(=O)c1ccccc1 | x | -0.3 | 59.2* | x | x
CCC(=NCCCn1ccnc1)c1c(O)n(-c2ccccc2)c(=O)[nH]c1=O | -1.8 | 0.1 | 3.1 | -0.3 | -9.1
C1=C(c2c[nH]c3ccccc23)CCN(Cc2ccccc2)C1 | 6.5 | -2.4 | 6.9 | 25.7 | 64.2*
CCC(c1nnnn1-c1ccc(OC)cc1)N1CCC(n2c(=O)[nH]c3ccccc32)CC1 (stereo unspecified) | -3.1 | x | -105.4 | -13.7 | 8.4
NC(=S)c1cn(C2OC(CO)C(O)C2O)c2ncnc(N)c12 (stereo unspecified) | -3.7 | -14.5 | 90.1* | 49.2 | 107.8*
O=C(O)[C@@H]1[C@@H](CO)[C@@H]2Cn3c(ccc(-c4cccnc4)c3=O)[C@H]1N2S(=O)(=O)c1ccccc1F | -2.0 | x | x | -0.6 | -1.6
CCC(c1nnnn1Cc1ccccc1)N1CCC(n2c(=O)[nH]c3ccccc32)CC1 (stereo unspecified) | -2.2 | x | 55.3* | 7.4 | 88.3*
CC(C)COC(=O)c1ccccc1C(=O)OCC(C)C | -1.6 | -0.1 | x | -7.3 | x
C[C@@H]1CN([C@@H](C)CO)C(=O)CCCn2cc(nn2)CO[C@@H]1CN(C)C(=O)Oc1cccc2ccccc12 | -0.2 | x | -19.4[16.7 µM] | -0.6 | x
COc1ccc(C#Cc2ccc([C@@H]3[C@H]4CN(C(=O)Cc5cccnc5)CCCCN4[C@H]3CO)cc2)cc1 | -0.5 | x | x | -7.3 | 29.3
O=C(Cc1cccnc1)N1CCCCN2[C@@H](CO)[C@@H](c3ccc(C#CC4CCCC4)cc3)[C@@H]2C1 | -1.2 | x | x | 10.1 | -10.3
S=C(NCCc1ccccc1)N1Cc2cc(Br)ccc2-n2nncc2C1 | -0.5 | x | 56.7* | 4.7 | -0.1
O=C(Cc1ccccn1)N1CCCCN2[C@H](CO)[C@H](c3ccc(C#Cc4ccccc4)cc3)[C@@H]2C1 | -2.3 | x | x | -12.0 | 4.2
CC=Cc1ccc2n(c1=O)C[C@@H]1[C@@H](CO)[C@H](C(=O)OC)[C@H]2N1S(=O)(=O)c1ccccc1C (mixture of isomers) | -1.5 | x | x | 18.7 | -4.1
COC(=O)[C@H]1[C@H](CO)[C@H]2Cn3c(cccc3=O)[C@@H]1N2C(=O)C1CCC1 | -0.5 | x | x | 1.2 | x
COC(=O)[C@H]1[C@H](CO)[C@H]2Cn3c(ccc(-c4cccnc4)c3=O)[C@@H]1N2CCc1ccccc1 | 0.2 | x | x | -6.2 | 2.2
CC[C@@]1(O)C(=O)OCc2c1cc1n(c2=O)Cc2cc3c(NC(=O)CN)cccc3nc2-1 | -0.9 | -8.3 | 68.9* | 55.8* | 98.8*
COc1ccc(OC(=O)N(C)C[C@H]2OCc3ccccc3-c3c(n(C)c4ccccc34)C(=O)N([C@@H](C)CO)C[C@@H]2C)cc1 | -2.2 | x | x | 1.9 | 33.2
O=C([O-])c1ccc(-[n+]2c(-c3ccccc3)cc(-c3ccccc3)cc2-c2ccccc2)cc1 | 0.5 | 1.5 | 19.3 | 9.4 | -0.9
O=[N+]([O-])/C=C/c1c(Cl)cccc1Cl | -1.3 | 9.0* | -0.3 | 0.3 | 3.7
CC12CCC(=O)C=C1C=CC1C2CCC2(C)C(O)CCC12 (stereo unspecified) | 0.0 | 3.9 | 80.7* | 10.1 | 2.7

High-throughput results from PubChem BioAssay.
